# The panel holds about 79,000 compounds, 15% with a hit somewhere; the sample as a whole holds those more often. Values without a mark were called inactive. The source made the active and inactive calls. Rule as the data show it: active = growth inhibition above about 70%; inactive = the rest.
# What was measured:
# [1] = NCI Yeast Anticancer Drug Screen. Data for the rad52 strain (AID 147);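 also: 0% = growth of vehicle-treated control cultures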; details: S. cerevisiae rad52 mutant growth inhibition, stronger effect = higher value
# How it was run: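 The repair-mutant yeast strain was incubated with compounds, then growth was read and inhibition derived relative to vehicle.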
# [2] = NCI Yeast Anticancer Drug Screen. Data for the wt1 strain (AID 149);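 also: 0% = growth of vehicle-treated wt1 cultures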; details: S. cerevisiae wt1 strain (SPY 50644) growth inhibition, stronger effect = higher value
# How it was run: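 Vehicle-normalised growth inhibition; strain wt1; compound exposure.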
# [3] = NCI Yeast Anticancer Drug Screen. Data for the rad50EPP+ strain (AID 151);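 also: 0% = growth of vehicle-treated control cultures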; details: S. cerevisiae rad50 mutant strain, stronger effect = higher value
# How it was run: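 Vehicle-normalised growth inhibition; rad50EPP+ yeast strain, altered in DNA damage repair, compound-treated.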
# [4] = NCI Yeast Anticancer Drug Screen. Data for the mgt1 strain (AID 153); details: S. cerevisiae mgt1 mutant growth inhibition, stronger effect = higher value
# How it was run: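 Vehicle-normalized growth inhibition is determined in mgt1 yeast, a strain selected for a defined alteration in DNA repair or cell cycle control.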
# [5] = NCI Yeast Anticancer Drug Screen. Data for the rad50 strain (AID 155);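 also: 0% = growth of vehicle-only cultures of the same strain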; details: S. cerevisiae rad50 strain growth inhibition, stronger effect = higher value
# How it was run: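 A DNA repair-deficient yeast mutant serves as the test organism; compound-induced growth inhibition is calculated against vehicle-treated cells.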
# [6] = NCI Yeast Anticancer Drug Screen. Data for the mec2-1 strain (AID 157); details: S. cerevisiae mec2-1 strain, stronger effect = higher value
# How it was run: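 Mutant yeast (mec2-1) grown with compound; growth inhibition relative to vehicle control reported.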
# [7] = NCI Yeast Anticancer Drug Screen. Data for the rad14 strain (AID 159);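 also: 0% = growth of vehicle-treated control cultures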; details: S. cerevisiae rad14 strain growth inhibition, stronger effect = higher value
# How it was run: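 Vehicle-treated cultures served as the baseline for growth inhibition of a DNA repair-mutant yeast strain exposed to each compound.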
# [8] = NCI Yeast Anticancer Drug Screen. Data for the sgs1 mgt1 strain (AID 161);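 also: 0% = growth of cultures given vehicle only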; details: S. cerevisiae sgs1 mgt1 strain, stronger effect = higher value
# How it was run: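 Compounds are added to genetically altered yeast, and growth is compared with cultures given vehicle alone to give percent inhibition.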
# [9] = NCI Yeast Anticancer Drug Screen. Data for the CLN2oe strain (AID 163);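 also: 0% = growth of vehicle-only control cultures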; details: S. cerevisiae CLN2oe strain, stronger effect = higher value
# How it was run: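 Compounds are applied to yeast harbouring a defined cell-cycle control change; reduced growth compared with vehicle-treated controls gives the value.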
# [10] = NCI Yeast Anticancer Drug Screen. Data for the cln2 rad14 strain (AID 165);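 also: 0% = growth equal to vehicle treated cultures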; details: S. cerevisiae cln2 rad14 strain, stronger effect = higher value
# How it was run: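 Readout is yeast growth inhibition versus vehicle-treated controls, using a strain with cln2 and rad14 alterations exposed to compound.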
# [11] = NCI Yeast Anticancer Drug Screen. Data for the bub3 strain (AID 167); details: S. cerevisiae bub3 mutant strain, stronger effect = higher value
# How it was run: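 Inhibition values come from growth of compound-treated mutant yeast normalised to vehicle-treated controls.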
# [12] = NCI Yeast Anticancer Drug Screen. Data for the wt2 strain (AID 169);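 also: 0% = growth of vehicle-treated yeast cultures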; details: S. cerevisiae wt2 strain growth inhibition, stronger effect = higher value
# How it was run: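 Against vehicle-treated controls, the growth of yeast exposed to each compound was compared, and the inhibition was recorded.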
# [13] = NCI Yeast Anticancer Drug Screen. Data for the mlh1 strain (AID 171);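 also: 0% = growth of vehicle-treated control cultures of the same strain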; details: S. cerevisiae mlh1 strain growth inhibition, stronger effect = higher value
# How it was run: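 Measured: yeast growth. Reference: vehicle-treated controls. Organism: strain with a defined alteration affecting DNA damage repair or cell cycle control, treated with compound.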
# [14] = NCI Yeast Anticancer Drug Screen. Data for the sgs1 strain (AID 173);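 also: 0% = growth of vehicle-only control cultures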; details: S. cerevisiae sgs1 mutant, stronger effect = higher value
# How it was run: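 Each compound was added to cultures of the altered yeast strain. Growth was recorded, and inhibition was derived by comparison with vehicle controls.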
# [15] = NCI Yeast Anticancer Drug Screen. Data for the mlh1 rad18 strain (AID 175); details: S. cerevisiae mlh1 rad18 strain growth inhibition, stronger effect = higher value
# How it was run: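 Genetically defined yeast (DNA repair-deficient) exposed to compounds; growth inhibition determined relative to vehicle.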
# [16] = NCI Yeast Anticancer Drug Screen. Data for the rad18 strain (AID 177); details: S. cerevisiae rad18 mutant growth inhibition, stronger effect = higher value
# How it was run: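 Vehicle-treated cultures served as the baseline for scoring compound-induced growth inhibition in DNA-repair-mutant yeast.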
# [17] = at 5.0 µM (retest, dose inferred, filed as 0.5)
# [18] = at 50.0 µM (retest, dose inferred, filed as 5.0)
smiles,measurement,setting,value
CC(C)=CCc1c2c(c(O)c3c(=O)c(-c4ccc(O)c(O)c4)coc13)C=CC(C)(C)O2,growth inhibition,[1]; at 1.2 µM,-32%
same,growth inhibition,[1]; at 3.7 µM,-19%
same,growth inhibition,[1]; at 11.0 µM,96% (active)
same,growth inhibition,[1]; at 33.0 µM,93% (active)
same,growth inhibition,[1]; at 100.0 µM,87% (active)
same,growth inhibition,[2]; at 1.2 µM,-20%
same,growth inhibition,[2]; at 3.7 µM,-32%
same,growth inhibition,[2]; at 11.0 µM,79% (active)
same,growth inhibition,[2]; at 33.0 µM,93% (active)
same,growth inhibition,[2]; at 100.0 µM,89% (active)
same,growth inhibition,[3]; at 1.2 µM,-63%
same,growth inhibition,[3]; at 3.7 µM,-42%
same,growth inhibition,[3]; at 11.0 µM,-21%
same,growth inhibition,[3]; at 33.0 µM,-8%
same,growth inhibition,[3]; at 100.0 µM,-31%
same,growth inhibition,[4]; at 1.2 µM,-55%
same,growth inhibition,[4]; at 3.7 µM,-33%
same,growth inhibition,[4]; at 11.0 µM,94% (active)
same,growth inhibition,[4]; at 33.0 µM,92% (active)
same,growth inhibition,[4]; at 100.0 µM,87% (active)
same,growth inhibition,[5]; at 1.2 µM,-36%
same,growth inhibition,[5]; at 3.7 µM,-17%
same,growth inhibition,[5]; [17],-3%
same,growth inhibition,[5]; at 11.0 µM,93% (active)
same,growth inhibition,[5]; at 33.0 µM,93% (active)
same,growth inhibition,[5]; [18],91% (active)
same,growth inhibition,[5]; at 50.0 µM,84.8% (active)
same,growth inhibition,[5]; at 100.0 µM,88% (active)
same,growth inhibition,[6]; at 1.2 µM,-89%
same,growth inhibition,[6]; at 3.7 µM,-93%
same,growth inhibition,[6]; [17],30%
same,growth inhibition,[6]; at 11.0 µM,87% (active)
same,growth inhibition,[6]; at 33.0 µM,91% (active)
same,growth inhibition,[6]; [18],93% (active)
same,growth inhibition,[6]; at 50.0 µM,88% (active)
same,growth inhibition,[6]; at 100.0 µM,85% (active)
same,growth inhibition,[7]; at 1.2 µM,-72%
same,growth inhibition,[7]; at 3.7 µM,-68%
same,growth inhibition,[7]; at 11.0 µM,91% (active)
same,growth inhibition,[7]; at 33.0 µM,91% (active)
same,growth inhibition,[7]; at 100.0 µM,87% (active)
same,growth inhibition,[8]; [17],18%
same,growth inhibition,[8]; [18],93% (active)
same,growth inhibition,[8]; at 50.0 µM,87.5% (active)
same,growth inhibition,[9]; at 1.2 µM,-32%
same,growth inhibition,[9]; at 3.7 µM,-5%
same,growth inhibition,[9]; at 11.0 µM,95% (active)
same,growth inhibition,[9]; at 33.0 µM,91% (active)
same,growth inhibition,[9]; at 100.0 µM,81% (active)
same,growth inhibition,[10]; [17],23%
same,growth inhibition,[10]; [18],92% (active)
same,growth inhibition,[10]; at 50.0 µM,83.5% (active)
same,growth inhibition,[11]; at 1.2 µM,-29%
same,growth inhibition,[11]; at 3.7 µM,-28%
same,growth inhibition,[11]; [17],14%
same,growth inhibition,[11]; at 11.0 µM,90% (active)
same,growth inhibition,[11]; at 33.0 µM,93% (active)
same,growth inhibition,[11]; [18],92% (active)
same,growth inhibition,[11]; at 50.0 µM,84.8% (active)
same,growth inhibition,[11]; at 100.0 µM,87% (active)
same,growth inhibition,[12]; at 1.2 µM,-50%
same,growth inhibition,[12]; at 3.7 µM,-52%
same,growth inhibition,[12]; at 11.0 µM,77% (active)
same,growth inhibition,[12]; at 33.0 µM,92% (active)
same,growth inhibition,[12]; at 100.0 µM,87% (active)
same,growth inhibition,[13]; at 1.2 µM,5%
same,growth inhibition,[13]; at 3.7 µM,14%
same,growth inhibition,[13]; at 11.0 µM,90% (active)
same,growth inhibition,[13]; at 33.0 µM,93% (active)
same,growth inhibition,[13]; at 100.0 µM,86% (active)
same,growth inhibition,[14]; at 1.2 µM,-46%
same,growth inhibition,[14]; at 3.7 µM,-36%
same,growth inhibition,[14]; at 11.0 µM,91% (active)
same,growth inhibition,[14]; at 33.0 µM,91% (active)
same,growth inhibition,[14]; at 100.0 µM,85% (active)
same,growth inhibition,[15]; [17],43%
same,growth inhibition,[15]; [18],90% (active)
same,growth inhibition,[15]; at 50.0 µM,85.1% (active)
same,growth inhibition,[16]; at 1.2 µM,-24%
same,growth inhibition,[16]; at 3.7 µM,-4%
same,growth inhibition,[16]; at 11.0 µM,94% (active)
same,growth inhibition,[16]; at 33.0 µM,93% (active)
same,growth inhibition,[16]; at 100.0 µM,89% (active)
O=c1c2ccccc2nc(-c2cccc([N+](=O)[O-])c2)n1O,growth inhibition,[1]; at 1.2 µM,17%
same,growth inhibition,[1]; at 3.7 µM,45%
same,growth inhibition,[1]; at 11.0 µM,83% (active)
same,growth inhibition,[1]; at 33.0 µM,91% (active)
same,growth inhibition,[1]; at 100.0 µM,91% (active)
same,growth inhibition,[2]; at 1.2 µM,12%
same,growth inhibition,[2]; at 3.7 µM,21%
same,growth inhibition,[2]; at 11.0 µM,60%
same,growth inhibition,[2]; at 33.0 µM,84% (active)
same,growth inhibition,[2]; at 100.0 µM,90% (active)
same,growth inhibition,[3]; at 1.2 µM,-9%
same,growth inhibition,[3]; at 3.7 µM,-5%
same,growth inhibition,[3]; at 11.0 µM,13%
same,growth inhibition,[3]; at 33.0 µM,35%
same,growth inhibition,[3]; at 100.0 µM,65%
same,growth inhibition,[4]; at 1.2 µM,13%
same,growth inhibition,[4]; at 3.7 µM,21%
same,growth inhibition,[4]; at 11.0 µM,52%
same,growth inhibition,[4]; at 33.0 µM,85% (active)
same,growth inhibition,[4]; at 100.0 µM,90% (active)
same,growth inhibition,[5]; at 1.2 µM,14%
same,growth inhibition,[5]; at 3.7 µM,31%
same,growth inhibition,[5]; [17],12%
same,growth inhibition,[5]; at 11.0 µM,76% (active)
same,growth inhibition,[5]; at 33.0 µM,89% (active)
same,growth inhibition,[5]; [18],97% (active)
same,growth inhibition,[5]; at 50.0 µM,97.8% (active)
same,growth inhibition,[5]; at 100.0 µM,91% (active)
same,growth inhibition,[6]; at 1.2 µM,14%
same,growth inhibition,[6]; at 3.7 µM,19%
same,growth inhibition,[6]; [17],7%
same,growth inhibition,[6]; at 11.0 µM,37%
same,growth inhibition,[6]; at 33.0 µM,58%
same,growth inhibition,[6]; [18],95% (active)
same,growth inhibition,[6]; at 50.0 µM,97.7% (active)
same,growth inhibition,[6]; at 100.0 µM,68%
same,growth inhibition,[7]; at 1.2 µM,36%
same,growth inhibition,[7]; at 3.7 µM,73% (active)
same,growth inhibition,[7]; at 11.0 µM,93% (active)
same,growth inhibition,[7]; at 33.0 µM,97% (active)
same,growth inhibition,[7]; at 100.0 µM,97% (active)
same,growth inhibition,[8]; [17],26%
same,growth inhibition,[8]; [18],97% (active)
same,growth inhibition,[8]; at 50.0 µM,98% (active)
same,growth inhibition,[9]; at 1.2 µM,6%
same,growth inhibition,[9]; at 3.7 µM,15%
same,growth inhibition,[9]; at 11.0 µM,33%
same,growth inhibition,[9]; at 33.0 µM,46%
same,growth inhibition,[9]; at 100.0 µM,51%
same,growth inhibition,[10]; [17],-20%
same,growth inhibition,[10]; [18],76% (active)
same,growth inhibition,[10]; at 50.0 µM,87.2% (active)
same,growth inhibition,[11]; at 1.2 µM,-4%
same,growth inhibition,[11]; at 3.7 µM,5%
same,growth inhibition,[11]; [17],71% (active)
same,growth inhibition,[11]; at 11.0 µM,43%
same,growth inhibition,[11]; at 33.0 µM,59%
same,growth inhibition,[11]; [18],96% (active)
same,growth inhibition,[11]; at 50.0 µM,84.8% (active)
same,growth inhibition,[11]; at 100.0 µM,70% (active)
same,growth inhibition,[12]; at 1.2 µM,25%
same,growth inhibition,[12]; at 3.7 µM,49%
same,growth inhibition,[12]; at 11.0 µM,87% (active)
same,growth inhibition,[12]; at 33.0 µM,94% (active)
same,growth inhibition,[12]; at 100.0 µM,95% (active)
same,growth inhibition,[13]; at 1.2 µM,16%
same,growth inhibition,[13]; at 3.7 µM,29%
same,growth inhibition,[13]; at 11.0 µM,71% (active)
same,growth inhibition,[13]; at 33.0 µM,78% (active)
same,growth inhibition,[13]; at 100.0 µM,90% (active)
same,growth inhibition,[14]; at 1.2 µM,37%
same,growth inhibition,[14]; at 3.7 µM,72% (active)
same,growth inhibition,[14]; at 11.0 µM,91% (active)
same,growth inhibition,[14]; at 33.0 µM,94% (active)
same,growth inhibition,[14]; at 100.0 µM,95% (active)
same,growth inhibition,[15]; [17],21%
same,growth inhibition,[15]; [18],98% (active)
same,growth inhibition,[15]; at 50.0 µM,98.1% (active)
same,growth inhibition,[16]; at 1.2 µM,37%
same,growth inhibition,[16]; at 3.7 µM,64%
same,growth inhibition,[16]; at 11.0 µM,88% (active)
same,growth inhibition,[16]; at 33.0 µM,92% (active)
same,growth inhibition,[16]; at 100.0 µM,92% (active)

# Reference: PubChem BioAssay (NCI)
